Active and inactive are the calls of the source.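 The calls were made as follows: active = hit in primary screen, with calcium signal over 5 SD above buffer well mean in both duplicates; inactive = the rest.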
Test: calcium flux activation in mu-opioid HEK293 cells, confirmation, counter-screen for TRPC4 activator project, cell-based, HEK293 mu-opioid receptor line (AID 449723);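 also: counter screen cells carry the mu-opioid receptor alone and lack TRPC4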; as to activation: reference of the scale not given here
Conditions: Fluo-4 calcium fluorescence, at 10 µM; hits give high values

Compound | outcome | activation
CN1CCC(CNC(=O)Nc2ccccc2)(c2ccccc2)CC1 | inactive | 
Cc1ccc(C)c(OCCCCCn2ccnc2)c1 | inactive | 
CN(C)C(CNC(=O)c1ccc2ccccc2n1)c1ccccc1 (stereo not drawn) | inactive | 
CCn1cc(CN2CCC(n3nccc3NC(=O)CCOc3ccccc3)CC2)cn1 | inactive | 
CCOC(=O)C1(CCOc2ccccc2)CCN(Cc2cnc(C)s2)CC1 | inactive | 
CCN1CCN(c2ccc(S(=O)(=O)N3CCOCC3)cc2NC(=O)C(C)Oc2cccc(Cl)c2)CC1 (stereo not drawn) | inactive | 
CN(CCc1nc2ccc(Cl)cc2[nH]1)Cc1nc(CC2CC2)no1 | inactive | 
COc1ccccc1CCC(=O)Nc1cc(S(=O)(=O)N2CCCCC2)ccc1N1CCN(C)CC1 | inactive | 
CCCCC(=O)NNC(=S)NC(=O)c1ccc(C)cc1 | inactive | 
Cc1ccc(C2N(c3ccc(Cl)c(Cl)c3)C(=O)C3CCCN32)o1 (stereo not drawn) | inactive | 
COc1ccccc1N1CCN(C(c2cccs2)C(C)NC(=O)c2cccs2)CC1 (stereo not drawn) | inactive | 
O=C(Nc1nnc(-c2ccccc2Cl)o1)c1nc2ccccc2s1 |  | 30.2% (active)
CCOC(=O)C1(CC2CCCCO2)CCN(Cc2c(C)cc(C)cc2-n2cccn2)CC1 (stereo not drawn) | inactive | 
Cc1ccccc1OCC(=O)NNC(=S)NC(=O)c1ccco1 | inactive | 
Cc1ccc(C2(O)CN(c3ccccc3C)C3=[N+]2CCS3)cc1 (stereo not drawn) | inactive | 
Cc1ccccc1C(=O)NNC(=S)NC(=O)c1ccccc1 |  | 72.9% (active)
Cc1ccc(C(=O)NC(=S)NNC(=O)c2ccccc2)cc1 |  | 12.1% (active)
Fc1ccc(-c2nnc(CN3CCN(c4ncc(C(F)(F)F)cc4Cl)CC3)o2)cc1 | inactive | 
